Reference: the antibiotic and cytotoxicity screens of Wong et al. (2023)
Hit rate of the full screen: of about 39,000 compounds, about 1,500 (3.8%) were called active. This excerpt belongs to a sample that is enriched for actives.

The molecules below were run on HSkMC (human skeletal muscle cells) (assay: cytotoxicity call (relative viability < 0.9)). Details: 10 µM.

| Structure (SMILES) | cytotoxicity call |
| --- | --- |
| CS(=O)(=O)N1C[C@H]2C[C@@H](F)[C@@H](O)[C@@H]2C1 | inactive |
| CC(C)(C)c1cc(C(=O)NN)no1 | inactive |
| COc1ccc(NC(=O)Nc2ccc3c(c2)C(=O)N([C@@H](C)CO)C[C@H](C)[C@H](CN(C)C(=O)Nc2cccc4ccccc24)O3)cc1 | inactive |
| C[C@H](CO)N1C[C@H](C)[C@@H](CN(C)C(=O)Nc2ccc(F)cc2)OCCCC[C@H](C)Oc2ccc(NS(=O)(=O)c3ccc(F)cc3)cc2C1=O | inactive |
| COc1ccc(S(=O)(=O)N(C)C[C@@H]2Oc3ccc(NC(=O)Nc4ccc(Cl)c(Cl)c4)cc3CC(=O)N([C@@H](C)CO)C[C@@H]2C)cc1Cl | active |
| CNc1ccc(-c2nc(N3CCOCC3)c3sc(CN(C)c4ncc(C(=O)NO)cn4)cc3n2)cn1 | active |
| CO[C@H]1CN(C)C(=O)c2cc(NS(=O)(=O)c3cn(C)cn3)ccc2OC[C@H](C)N(Cc2cccc(F)c2)C[C@@H]1C | inactive |
| C[C@@H]1CN([C@@H](C)CO)C(=O)Cc2cc(NC(=O)Nc3cccc4ccccc34)ccc2O[C@@H]1CN(C)C(=O)Nc1ccc(C(F)(F)F)cc1 | active |
| S=C(NCCCc1cnc[nH]1)NCCCN(Cc1ccc(Cl)c(Cl)c1)c1ccc(Br)cn1 | active |
| Cc1cc(O)n(C[C@H]2CCCO2)c(=O)c1C#N | inactive |
| COC(=O)CSc1nc(=O)c(C)n[nH]1 | inactive |
| CO[C@H]1CN(C)C(=O)c2ccc(NS(=O)(=O)c3cn(C)cn3)cc2OC[C@@H](C)N(CC2CC2)C[C@@H]1C | inactive |
| C[C@@H]1CCCCO[C@@H](CN(C)C(=O)Nc2cccc3ccccc23)[C@H](C)CN([C@H](C)CO)C(=O)c2cc(NS(=O)(=O)c3cn(C)cn3)ccc2O1 | inactive |
| CC(C)NC(=O)Nc1cccc2c1O[C@H](CN(C)C(=O)NC1CCCCC1)[C@H](C)CN([C@@H](C)CO)C2=O | inactive |
| Cc1ccc(-c2ccc3c(c2)O[C@@H](CN(C)C(=O)NC(C)C)[C@@H](C)CN([C@H](C)CO)S3(=O)=O)cc1 | inactive |
| C[C@@H]1CCCCO[C@H](CN(C)Cc2ccc(C(=O)O)cc2)[C@@H](C)CN([C@H](C)CO)C(=O)c2cc(NS(=O)(=O)c3ccc(Cl)cc3)ccc2O1 | inactive |
| O=C(Nc1ccc(-c2nc3ccc(NC(=O)c4ccccc4[N+](=O)[O-])cc3[nH]2)cc1)c1ccccc1[N+](=O)[O-] | inactive |
| Cc1noc(C)c1S(=O)(=O)N(C)C[C@H]1OCCCC[C@@H](C)Oc2ccc(NC(=O)Nc3ccccc3)cc2C(=O)N([C@@H](C)CO)C[C@@H]1C | inactive |
| [N-]=[N+]=N[C@]1(CO)O[C@@H](n2ccc(N)nc2=O)[C@H](O)[C@@H]1O | inactive |
| C[C@H](CO)N1C[C@H](C)[C@@H](CN(C)Cc2ccc(C(F)(F)F)cc2)Oc2ccc(NC(=O)Nc3ccc(F)cc3)cc2C1=O | active |
| Cc1ccc(S(=O)(=O)Nc2ccc3c(c2)C(=O)N([C@H](C)CO)C[C@H](C)[C@H](CN(C)C(=O)Nc2cccc4ccccc24)OCCCC[C@H](C)O3)cc1 | active |

| Structure (SMILES) | cytotoxicity call |
| --- | --- |
| C[C@@H]1CN([C@H](C)CO)C(=O)c2cccc(NC(=O)NC3CCCCC3)c2O[C@H]1CN(C)C(=O)Nc1ccc(C(F)(F)F)cc1 | inactive |
| CCCCCCCCCCCCCCCCOP(=O)([O-])OCC[N+](C)(C)C | inactive |
| COc1ccc(S(=O)(=O)Nc2ccc3c(c2)CC(=O)N([C@@H](C)CO)C[C@@H](C)[C@@H](CN(C)C(=O)Nc2c(C)noc2C)O3)cc1 | inactive |
| C[C@H](CO)N1C[C@H](C)[C@H](CN(C)C(=O)Nc2ccc3c(c2)OCO3)OCCCC[C@H](C)Oc2ccc(NS(=O)(=O)c3ccccc3)cc2C1=O | inactive |
| COc1ccc(NC(=O)Nc2ccc3c(c2)C(=O)N([C@@H](C)CO)C[C@@H](C)[C@H](CN(C)S(=O)(=O)c2ccc(Cl)cc2)OCCCC[C@@H](C)O3)cc1 | inactive |
| COc1ccc(C#Cc2ccc3c(c2)[C@]2(C(=O)N3)[C@H](C(=O)N3CCc4cc(OC)c(OC)cc4C3)[C@H]3C(=O)O[C@H](c4ccccc4)[C@H](c4ccccc4)N3[C@@H]2c2ccc(O)cc2)cc1 | inactive |
| C[C@@H]1CCCCO[C@@H](CN(C)Cc2ccc(C(F)(F)F)cc2)[C@H](C)CN([C@H](C)CO)C(=O)c2cc(NC(=O)c3ccncc3)ccc2O1 | inactive |
| COCC(=O)Nc1ccc2c(c1)OC[C@@H](C)N(Cc1ccccc1OC)C[C@@H](C)[C@H](OC)CN(C)C2=O | inactive |
| Cc1noc(C)c1NC(=O)Nc1ccc2c(c1)C(=O)N(C)[C@H]1CC[C@H](CC(=O)Nc3ccc4c(c3)CCCC4)O[C@@H]1CO2 | active |
| COc1ccc(NC(=O)Nc2ccc3c(c2)C(=O)N([C@H](C)CO)C[C@H](C)[C@@H](CN(C)C(=O)Nc2c(C)noc2C)OCCCC[C@@H](C)O3)cc1 | inactive |
| Nc1ccn([C@H]2O[C@@H](CO)[C@@H](O)[C@@H]2O)c(=O)n1 | inactive |
| CC(C)/C(=N/O)c1ccccc1 | inactive |
| C[C@@H]1CN([C@H](C)CO)C(=O)c2cccc(NC(=O)NC3CCCCC3)c2O[C@H]1CN(C)Cc1ccc(C(F)(F)F)cc1 | inactive |
| C[C@H]1CN([C@@H](C)CO)C(=O)c2cc(NC(=O)Nc3ccc(F)cc3)ccc2O[C@H]1CN(C)Cc1ccc(Cl)c(Cl)c1 | inactive |
| O=C(C[C@H]1CC[C@@H]2[C@H](COC[C@@H](O)CN2C(=O)c2cccnc2)O1)NCC1CC1 | inactive |
| CN(C)c1ncnc2c1ncn2[C@H]1O[C@@H](CO)[C@@H](N)[C@@H]1O | inactive |
| CN1C(=O)c2cc(NC(=O)Nc3ccccc3F)ccc2OC[C@H]2O[C@@H](CC(=O)Nc3cccc(Cl)c3)CC[C@@H]21 | inactive |
| C[C@H]1CN([C@@H](C)CO)C(=O)Cc2cc(NC(=O)C3CCCCC3)ccc2O[C@@H]1CN(C)Cc1ccc(-c2ccccc2)cc1 | inactive |
| CCCC(=O)Nc1ccc2c(c1)OC[C@@H](C)N(C(=O)CN1CCOCC1)C[C@@H](C)[C@H](OC)CN(C)C2=O | inactive |
| C[C@H](CO)N1C[C@H](C)[C@@H](CN(C)Cc2ccccc2)Oc2ccc(NC(=O)Nc3ccc(C(F)(F)F)cc3)cc2CC1=O | active |
| C[C@@H]1CN([C@@H](C)CO)C(=O)c2cccc(NC(=O)Nc3ccc(C(F)(F)F)cc3)c2O[C@H]1CN(C)Cc1ccc(Cl)c(Cl)c1 | active |

| Structure (SMILES) | cytotoxicity call |
| --- | --- |
| COc1ccc(S(=O)(=O)N(C)C[C@H]2Oc3ccc(NC(=O)C4CC4)cc3CC(=O)N([C@H](C)CO)C[C@@H]2C)cc1 | inactive |
| O=C(CCCCCCC(=O)Nc1ccc([C@H]2C[C@H](c3ccccc3)O[C@H](c3cccc(Oc4ccccc4)c3)O2)cc1)NO | inactive |
| COCC(=O)Nc1ccc2c(c1)C(=O)N(C)C[C@@H](OC)[C@@H](C)CN(Cc1ccccc1OC)[C@@H](C)CO2 | inactive |
| O=c1n(-c2ccc(F)cc2)nc2n1CCCN2 | inactive |
| CN(C)Cc1cn(CC[C@H]2CC[C@H](N)[C@@H](CO)O2)nn1 | inactive |
| COc1ccc(S(=O)(=O)Nc2ccc3c(c2)C(=O)N([C@H](C)CO)C[C@H](C)[C@@H](CN(C)Cc2ccc(Cl)c(Cl)c2)OCCCC[C@H](C)O3)cc1 | active |
| Cc1noc(C)c1NC(=O)N(C)C[C@@H]1Oc2ccc(NS(C)(=O)=O)cc2CC(=O)N([C@H](C)CO)C[C@H]1C | inactive |
| C[C@@H]1CN([C@H](C)CO)C(=O)Cc2cc(NC(=O)CCCCCC(=O)Nc3ccccc3N)ccc2O[C@@H]1CN(C)Cc1ccc(Oc2ccccc2)cc1 | active |
| C[C@@H]1CN([C@@H](C)CO)C(=O)c2cc(NC(=O)C3CC3)ccc2O[C@H]1CN(C)C(=O)Nc1ccc2c(c1)OCO2 | inactive |
| COc1ccc(CN(C)C[C@@H]2OCCCC[C@@H](C)Oc3ccc(NC(=O)Nc4ccc(C(F)(F)F)cc4)cc3C(=O)N([C@@H](C)CO)C[C@@H]2C)cc1 | active |
| C[C@H]1CN([C@@H](C)CO)C(=O)c2cc(NC(=O)CCN3CCOCC3)ccc2O[C@H]1CN(C)S(=O)(=O)c1ccc(F)cc1 | inactive |
| C[C@@H]1CN([C@@H](C)CO)C(=O)c2cc(NC(=O)Nc3ccc(C(F)(F)F)cc3)ccc2O[C@@H]1CN(C)C(=O)Nc1ccc2c(c1)OCO2 | active |
| Cc1ccccc1S(=O)(=O)N(C)C[C@@H]1Oc2ccc(NC(=O)Nc3ccc(Cl)c(Cl)c3)cc2CC(=O)N([C@@H](C)CO)C[C@@H]1C | active |
| C[C@H]1CN([C@@H](C)CO)C(=O)c2cc(NC(=O)Cc3cn(C)c4ccccc34)ccc2O[C@@H]1CN(C)Cc1ccc(Cl)c(Cl)c1 | active |
| C[C@@H]1CN([C@H](C)CO)C(=O)c2cccc(NC(=O)Nc3cccc4ccccc34)c2O[C@H]1CN(C)C(=O)Nc1ccc(C(F)(F)F)cc1 | inactive |
| Cc1noc(C)c1NC(=O)Nc1ccc2c(c1)C(=O)N([C@H](C)CO)C[C@H](C)[C@@H](CN(C)C(=O)Nc1cccc3ccccc13)OCCCC[C@H](C)O2 | inactive |
| C[C@@H]1CN([C@@H](C)CO)C(=O)c2cc(NC(=O)Nc3ccc(C(F)(F)F)cc3)ccc2O[C@@H](C)CCCCO[C@@H]1CN(C)Cc1ccccc1 | inactive |
| C=C1C(=O)OC2CC3(C)CCCC(C)C3=CC12 (configuration not stated) | active |
| C=CCOC(=O)[C@H]1[C@@H]2C(=O)O[C@@H](c3ccccc3)[C@@H](c3ccccc3)N2[C@@H](c2ccc(OCCOC(=O)NCCCCCC(=O)NO)cc2)[C@@]12C(=O)Nc1ccccc12 | inactive |
| C[C@@H]1CCCCO[C@H](CN(C)S(=O)(=O)c2cccs2)[C@@H](C)CN([C@H](C)CO)C(=O)c2cc(NC(=O)C3CCCCC3)ccc2O1 | inactive |
